Measurements published in PubChem BioAssay (NCATS).
Activity calls are given as the source filed them. Calls follow the shape of the full dose curve.

Molecular target: Catechol O-methyltransferase (Homo sapiens) (UniProt P21964)
Assay: Confirmatory Screen for Target Class Profiling of Small Molecule Inhibitors of Methyltransferases (AID 1745852); as to activity change, negative = inhibition: % is scaled to controls: 0 for no effect and ±100 for the full control effect
Conditions: MTase-Glo luminescence, SAH detection, recombinant enzyme; measured here: COMT max response; stronger effect = lower value
Potency is read from the fitted curve at half-maximal effect.

Catechol O-methyltransferase (Homo sapiens), sequence (P21964 whole entry, looked up): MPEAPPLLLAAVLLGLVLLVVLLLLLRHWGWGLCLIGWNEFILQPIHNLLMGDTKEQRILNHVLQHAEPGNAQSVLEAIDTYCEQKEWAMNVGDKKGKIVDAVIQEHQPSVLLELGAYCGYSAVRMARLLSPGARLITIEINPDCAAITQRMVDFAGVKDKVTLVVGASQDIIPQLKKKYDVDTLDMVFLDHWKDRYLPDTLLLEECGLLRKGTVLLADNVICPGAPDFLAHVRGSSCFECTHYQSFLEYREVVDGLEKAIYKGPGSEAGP

Compound | activity
COc1ccc(CC(=O)Nc2ccc3ncnc(N4CCCC4)c3c2)c(Cl)c1 | -2.51%
CC1CC(C)CN(S(=O)(=O)c2ccc3c(c2)oc(=O)n3CC(=O)Nc2cccc(F)c2)C1 (configuration not stated) | 1.38%
CCCCN1C(=O)c2cc(C(=O)Nc3cc(C)cc(C)c3)nn2CC1(C)C(=O)NC1CCCC1 (configuration not stated) | -1.58%
COc1ccc(S(=O)(=O)N2CCC(n3c(=O)[nH]c4ccccc43)CC2)cc1 | -23.2%
COC(=O)[C@@H]1Cc2ncn(Cc3ccc(Cl)cc3)c2CN1CCCc1ccccc1 | 0.13%
FC(F)(F)c1ccnc(N2CC[C@H](c3nnc(-c4ccncc4)o3)C2)n1 | 2.16%
Cc1cnc(CCNC(=O)c2cccs2)n1C1CCC1 | 0.518%
Cc1nc2cccnc2n1CC1CCCN(S(=O)(=O)c2ccc3c(c2)OCCO3)C1 (configuration not stated) | 2.68%
CCCn1c(=O)c2ccccc2n2c(=O)n(CC(=O)c3cccc(Cl)c3)nc12 | -8.93%
O=C(CCc1nnc2n(CCc3ccccc3)c(=O)c3ccccc3n12)NCCCN1CCCCC1 | -0.192%
CC(C)CCNC(=O)c1ccc2c(=O)[nH]c3c(C(=O)NC4CCCC4)sc(=S)n3c2c1 | -37.7%
CC(C)CCn1c(=O)c2ccccc2n2c(CCC(=O)N3CCN(c4cccc(Cl)c4)CC3)nnc12 | 1.55%
COc1ccc(-c2[nH]nc3ncc(C(=O)N4CCC(c5ccccc5)CC4)nc23)c(C)c1 | -39.6%
O=C(c1ccc(C2CCCNC2)cc1)N1CCN(c2ccncc2)CC1 (configuration not stated) | 3.41%
O=C(NCc1ccc(Cl)cc1)c1ccc2c(=O)nc3c(-c4ccccc4F)n[nH]n3c2c1 | -4.08%
CCNc1nc2c(s1)C(c1cccc(F)c1)CC(=O)N2 (configuration not stated) | -12.6%
COc1cccc(NC(=O)Cn2c(=O)oc3cc(S(=O)(=O)N4CCCCC4C)ccc32)c1 (configuration not stated) | 0.845%
CC(C)CCNC(=O)c1ccc2c(=O)[nH]c3c(C(=O)NC(C)C)sc(=S)n3c2c1 | -37.8%
c1ccc(CCN2CCNc3cc(NCc4cccnc4)ncc3C2)cc1 | 2.5%
COc1ccc(-c2n[nH]n3c2nc(=O)c2ccc(C(=O)NCc4ccc(OC)c(OC)c4)cc23)cc1 | -3.17%
COc1ccc(CCNc2nc3c(-c4cccc(F)c4)nnn3c3ccccc23)cc1OC | -7.47%
O=C(O)c1ccc2c(c1)C1C=CCC1C(c1cccc(F)c1)N2 (configuration not stated) | -2.11%
CCCN1CCn2c3c(c4cc(OC)ccc42)CCN=C31 | -5.03%

Molecular target: Guanidinoacetate N-methyltransferase (Homo sapiens) (UniProt Q14353)
Assay: as above
Conditions: MTase-Glo luminescence, SAH detection, recombinant enzyme; activity change, negative = inhibition: at 57.3 µM (top of the series) unless noted; series mostly up to 57.3 µM

Compound | activity change, negative = inhibition | Potency | outcome
CN1C(=O)C(c2ccccc2)CC12CCN(c1ccnc(N)n1)CC2 (configuration not stated) | 9.95% |  | 
Cn1c(=O)n(C)c2cc(S(=O)(=O)N3CCN(C4CCCCC4)CC3)ccc21 | -0.234% |  | 
O=C1c2ccccc2C(=O)c2cc(S(=O)(=O)NCCO)ccc21 | 0% |  | 
Cc1ccc2c(c1)c(-n1cccc1)c1n2CC(C)(C(=O)NCCC(C)C)N(Cc2cccnc2)C1=O (configuration not stated) | 0% |  | 
Cn1cc2c3c(cccc31)CN(C(=O)c1ccccc1F)CC2 | 8.53% |  | 
Cc1ccccc1-c1[nH]nc2ncc(-c3c(C)noc3C)nc12 | -10.5% [at 85.7 µM] |  | 
Cc1ccc(NS(=O)(=O)c2ccc3c(c2)[C@H]2C=CC[C@H]2[C@@H](c2cccc(Cl)c2)N3)c(C)c1 | -14.3% |  | 
C1=C(c2nc(-c3ccncc3)cc3c2ccn3Cc2cccnc2)CCOC1 | -9.57% [at 85.7 µM] |  | 
COc1ccccc1N1CCN(S(=O)(=O)c2cccc3c2C(=O)c2ccccc2C3=O)CC1 | 2.86% |  | 
Cc1cc(C)c(NS(=O)(=O)c2ccc3c(c2)n(C)c(=O)n3C)c(C)c1 | 0% |  | 
COc1ccc(-c2cc3nc4c(c(=O)n3[nH]2)CN(C(=O)CN(C)S(=O)(=O)c2cnc[nH]2)CC4)cc1 |  | 21.5 µM (active) | 
Cc1ccc(C(=O)O)c2c1N[C@H](c1cccc(Cl)c1)C1CC=CC21 (some centres not stated) |  |  | inactive
CCCC1c2cccn2CCN1C(=O)Nc1cc(Cl)ccc1C (configuration not stated) |  |  | inactive
COc1ccc(CN2C(=O)c3cc4ccccc4n3CC2(C)C(=O)NCc2ccccc2)cc1OC (configuration not stated) | 0% |  | 
COc1cccc(CNC(=O)c2sc(=S)n3c2[nH]c(=O)c2cc4c(cc23)OCO4)c1 |  | 42.9 µM (active) | 
CCc1ccc(NS(=O)(=O)c2ccc3c(c2)n(C)c(=O)n3C)cc1 | 0% |  | 
COc1ccc(CC(=O)Nc2ccc3ncnc(N4CCCC4)c3c2)c(Cl)c1 | -0.581% |  | 
CC1CC(C)CN(S(=O)(=O)c2ccc3c(c2)oc(=O)n3CC(=O)Nc2cccc(F)c2)C1 (configuration not stated) | 0% |  | 
CCCCN1C(=O)c2cc(C(=O)Nc3cc(C)cc(C)c3)nn2CC1(C)C(=O)NC1CCCC1 (configuration not stated) | 0% |  | 
COc1ccc(S(=O)(=O)N2CCC(n3c(=O)[nH]c4ccccc43)CC2)cc1 | -12% |  | 

Compound | activity change, negative = inhibition | Potency | outcome
COC(=O)[C@@H]1Cc2ncn(Cc3ccc(Cl)cc3)c2CN1CCCc1ccccc1 | 2.15% [at 85.7 µM] |  | 
FC(F)(F)c1ccnc(N2CC[C@H](c3nnc(-c4ccncc4)o3)C2)n1 | 0.304% [at 85.7 µM] |  | 
Cc1cnc(CCNC(=O)c2cccs2)n1C1CCC1 | 3.29% |  | 
Cc1nc2cccnc2n1CC1CCCN(S(=O)(=O)c2ccc3c(c2)OCCO3)C1 (configuration not stated) | -0.116% |  | 
CCCn1c(=O)c2ccccc2n2c(=O)n(CC(=O)c3cccc(Cl)c3)nc12 | -4.81% |  | 
O=C(CCc1nnc2n(CCc3ccccc3)c(=O)c3ccccc3n12)NCCCN1CCCCC1 | 0% |  | 
CC(C)CCNC(=O)c1ccc2c(=O)[nH]c3c(C(=O)NC4CCCC4)sc(=S)n3c2c1 |  | 27.1 µM (active) | 
CC(C)CCn1c(=O)c2ccccc2n2c(CCC(=O)N3CCN(c4cccc(Cl)c4)CC3)nnc12 | 1.8% |  | 
COc1ccc(-c2[nH]nc3ncc(C(=O)N4CCC(c5ccccc5)CC4)nc23)c(C)c1 | -20.4% [at 85.7 µM] |  | 
O=C(c1ccc(C2CCCNC2)cc1)N1CCN(c2ccncc2)CC1 (configuration not stated) | 2.03% |  | 
O=C(NCc1ccc(Cl)cc1)c1ccc2c(=O)nc3c(-c4ccccc4F)n[nH]n3c2c1 | -1.1% |  | 
CCNc1nc2c(s1)C(c1cccc(F)c1)CC(=O)N2 (configuration not stated) |  | 42.9 µM (active) | 
COc1cccc(NC(=O)Cn2c(=O)oc3cc(S(=O)(=O)N4CCCCC4C)ccc32)c1 (configuration not stated) | -1.86% |  | 
CC(C)CCNC(=O)c1ccc2c(=O)[nH]c3c(C(=O)NC(C)C)sc(=S)n3c2c1 |  | 27.1 µM (active) | 
c1ccc(CCN2CCNc3cc(NCc4cccnc4)ncc3C2)cc1 | 1.95% [at 85.7 µM] |  | 
COc1ccc(-c2n[nH]n3c2nc(=O)c2ccc(C(=O)NCc4ccc(OC)c(OC)c4)cc23)cc1 | 0.217% |  | 
COc1ccc(CCNc2nc3c(-c4cccc(F)c4)nnn3c3ccccc23)cc1OC | -8.63% |  | 
O=C(O)c1ccc2c(c1)C1C=CCC1C(c1cccc(F)c1)N2 (configuration not stated) | 2.71% |  | 
CCCN1CCn2c3c(c4cc(OC)ccc42)CCN=C31 | -1.32% |  | 
